Assay results published in PubChem BioAssay (NCI).
About 79,000 compounds went through this panel and 15% of them were active in at least one assay; those are over-represented in the sample as a whole. Unmarked numbers belong to inactive results. The source made the active and inactive calls. No stated cut-off is given here; in the data, active means growth inhibition above about 70%; inactive means the rest. Where a SMILES comes first, the peptide text is derived from it. [ ]: non-standard residue; d: D form. The star is where a group is joined. ξ: configuration not given here. Cbz = O=C(OCc1ccccc1)*; ξP = O=C(O)C1CCCN1

Experiments:
[1] = NCI Yeast Anticancer Drug Screen. Data for the rad50 strain (AID 155);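 further: 0% = growth of vehicle-only cultures of the same strain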; settings: S. cerevisiae rad50 strain growth inhibition; at 50.0 µM; hits give high values
How it was run: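 Growth of the mutant yeast was measured after compound exposure and referenced to vehicle-treated cultures.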

[2] = NCI Yeast Anticancer Drug Screen. Data for the mec2-1 strain (AID 157); settings: S. cerevisiae mec2-1 strain, at 50.0 µM, hits give high values
How it was run: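 Vehicle-treated cultures served as reference for growth inhibition of compound-exposed mec2-1 yeast.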

[3] = NCI Yeast Anticancer Drug Screen. Data for the sgs1 mgt1 strain (AID 161);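 further: 0% = growth of cultures given vehicle only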; settings: S. cerevisiae sgs1 mgt1 strain, at 50.0 µM, hits give high values
How it was run: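 Inhibition of yeast growth, normalised to vehicle-treated controls, is reported for a strain bearing genetic alterations in DNA damage repair.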

[4] = NCI Yeast Anticancer Drug Screen. Data for the cln2 rad14 strain (AID 165);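 further: 0% = growth equal to vehicle treated cultures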; settings: S. cerevisiae cln2 rad14 strain, at 50.0 µM, hits give high values
How it was run: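 Each compound was tested on cln2 rad14 yeast. Inhibition of growth was calculated against vehicle-exposed controls.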

[5] = NCI Yeast Anticancer Drug Screen. Data for the bub3 strain (AID 167); settings: S. cerevisiae bub3 mutant strain, at 50.0 µM, hits give high values
How it was run: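 Whole-cell yeast assay. The mutant strain was incubated with compounds, and growth inhibition was determined by comparison with vehicle-treated cells.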

[6] = NCI Yeast Anticancer Drug Screen. Data for the mlh1 rad18 strain (AID 175); settings: S. cerevisiae mlh1 rad18 strain growth inhibition; at 50.0 µM; hits give high values
How it was run: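 Vehicle-treated cultures served as the reference for growth inhibition in a yeast strain carrying DNA damage repair alterations exposed to each compound.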

Compound | growth inhibition [1] | growth inhibition [2] | growth inhibition [3] | growth inhibition [4] | growth inhibition [5] | growth inhibition [6]
CCN1/C(=C/C=C/C=C/c2oc3ccccc3[n+]2CC)Oc2ccccc21 | 34% | 5.6% | 10.1% | 36.8% | 0.2% | 17.2%
Cc1cc(C)c(NC(N)=S)cc1C | 7.65% | -23.2% | -5.35% | -7.7% | -5.55% | 7.55%
CC(=O)Cc1nc(N)nc(Nc2ccc(Cl)c(Cl)c2)n1 | -8.9% | 13.7% | -10.1% | -11.3% | -13% | -20.5%
NS(=O)(=O)c1ccc(NC(=O)/C=C\C(=O)O)cc1 | -15.6% | -27.2% | 17.1% | -1.4% | -4.2% | -9.6%
Cc1ccc(C(=O)c2ccccc2C(=O)O)cc1C | 4.35% | -4.35% | -17.9% | -18.4% |  | -18.6%
CCOC(=O)N1C=Cc2c(c3ccccc3n2C)N1C(=O)OCC | 3.85% | 1% | 2.15% | -6.3% |  | -6.95%
CCCCN=C1Nc2nc(=NCCCC)nc3c(Br)cc(Br)c(n23)N1 | 37.2% | 20.2% | 5.4% | 23.4% |  | 21.9%
CC(C)(Cl)C1CCC(CC(Cl)(Cl)Cl)CC1 (stereo unspecified) | 5.3% | -16.4% | 0.6% | -26.9% |  | 9.75%
CCCC1(CCC)OC(=O)C(CC)(CC)C(=O)O1 | -10.8% | -3.2% | -1.6% | -23.2% |  | -6%
CN1CC(O)c2cc(N=NC(N)=O)c(O)cc21 (stereo unspecified) | -16.6% | -9.5% | -4.85% | 5.85% |  | -2.45%
CC(=O)OCCOCNC(=S)N/N=C(\C)c1cccs1 | 10.3% | -13.6% | 4.8% | 34.1% |  | -8.95%
COc1cc(Nc2nc3ccccc3nc2C(=O)O)cc(OC)c1OC | -26.2% | -9.45% | -16.1% | 2.5% |  | -45.4%
CCCCCOC(=O)c1cccnc1 | -8.75% | -16.1% | -15% | -0.2% |  | -1.5%
O=C(CNC(=O)OCc1ccccc1)NCC(=O)N1CCCC1C(=O)O (stereo not drawn) (Cbz-Gly-Gly-[ξP]-OH) | -1.6% | 1.15% | -4.45% | 0.25% |  | -23.6%
Cc1ccc(OC(=O)NC(C)(C)C)cc1 | 0.8% | -18.9% | 11.2% | -35.1% |  | -12.5%
C=C(CN(C)C)C(=O)c1ccccc1OC | 35.7% | 30.1% | 44.8% | -25.9% |  | 18.8%
CC(=O)N1c2ccccc2C(C)(C)C1O (stereo unspecified) | 6.85% | 17.1% | -3.55% | -13.7% |  | 3.7%
O=c1cc(C=Nc2ccc(-c3csc(-c4ccccc4)n3)cc2)[nH]c(=S)[nH]1 | 97.2% (active) | 91.2% (active) | 97.7% (active) | 97.2% (active) |  | 98% (active)
COc1cc(C2c3cc4c(cc3[C@@H](Nc3ccc(C#N)cc3)C3COC(=O)[C@H]23)OCO4)cc(OC)c1O (stereo partly specified) | 87.5% (active) | 89.7% (active) | 89.5% (active) | 85.5% (active) |  | 88.3% (active)
COC(=O)C(C)n1c(C)csc1=S (stereo unspecified) | -0.15% | 4.85% | -1.05% | -26.4% | 16.6% | -0.55%
Cn1ccc2c3ccn(C)c3ccc21 | -15.8% | 9.4% | -5.25% | 56.7% |  | 23.1%

Compound | growth inhibition [1] | growth inhibition [2] | growth inhibition [3] | growth inhibition [4] | growth inhibition [5] | growth inhibition [6]
CCC1(CN(C)C)CC/C(=C\c2ccc(OC)c(OC)c2)C1=O (stereo unspecified) | 13.2% | 0% | -1.25% | 15.9% |  | 25.2%
CCC1CN2CCc3cc(OC)c(OC)cc3C2CC1O (stereo unspecified) | 1.3% | 40.4% | 20% | -3.1% |  | 27.9%
CCN(CC)C(=O)COc1ccc(Cl)cc1C(C)C | -17.9% | -16.8% | 1.35% | -2.45% |  | -31.4%
Cn1ccnc1CC(C)(O)c1ccccc1 (stereo unspecified) | -13.2% | -17.4% | -44.9% | 3.9% |  | 6.8%
Nc1nc(N)c(N=Nc2ccc(Cl)cc2Cl)c(=O)[nH]1 | 18.6% | -2.6% | -6.45% | 15.6% |  | 2.75%
O=C(O)c1ccccc1SC(Sc1ccccc1C(=O)O)c1ccc(Cl)cc1 | 4.8% | -9.15% | -9% | -11.9% |  | 15.2%
NN1C(=O)Cc2ccc(Cl)cc21 | 9.1% | -0.7% | -2.9% | -33.5% |  | 2.1%
COc1ccc(-c2cc(=O)c3c([nH]2)CCCC3)cc1 | -10.9% | -6.95% | -11.2% | -16.8% |  | 5.55%
Cc1cccc(SC(=O)Nc2cc([N+](=O)[O-])ccc2Cl)c1 | 6.9% | 4.4% | 11.6% | 10.6% |  | 20.5%
COC(=O)c1ccc(/C=C2\N=C(C)OC2=O)cc1 | -17.9% | -28.6% | 0.6% | 12.2% | -22.8% | -17.9%
CCOC1(C)OC2OC(COC(c3ccccc3)(c3ccccc3)c3ccccc3)C(OC(=O)c3ccccc3)C(OC(=O)c3ccccc3)C2O1 (stereo unspecified) | -3.5% | 14% | 4.05% | -9.4% |  | 29.6%
COc1ccc(C2(C(OC)OC)NC(=O)NC2=O)cc1 (stereo unspecified) | -26.8% | -4.1% | -8.8% | 35.4% |  | -8.85%
COc1ccc2cc(C(=O)c3ccccc3)c(=O)oc2c1 | -0.1% | -20.9% | 18.8% | 11.1% |  | -13.6%
CCCCCCCCCCCCCCCCCN(C)C(=O)OCC | 23.1% | -62.5% | -55.5% | -114% |  | -30.8%
CSc1ccc(OC(=O)Nc2ccc(Cl)c(Cl)c2)cc1C | 95.3% (active) | 96.5% (active) | 96.9% (active) | 95% (active) |  | 95.1% (active)
O=C(/C=C/c1ccc2c(c1)OCO2)CC(=O)/C=C/c1ccc2c(c1)OCO2 | 3.5% | 19.6% | 11.3% | 7.15% |  | -15.6%
COc1ccc(N=Nc2ccc(OC)cc2C)c(C)c1 | 1.7% | -2.3% | 1.9% | -4.7% |  | 7.15%
NC(=O)CC(N)C(=O)NC(Cc1ccccc1)C(=O)NC(Cc1ccccc1)NC(=O)C(Cc1c[nH]c2ccccc12)C(=O)O (stereo unspecified) | -18.6% | 8.05% | -11.1% | -13.2% |  | 1.95%
NC(=O)N(CCO)/N=C/c1ccc([N+](=O)[O-])o1 | 42.3% | 15.7% | 54.8% | 17.9% |  | 59.9%
CSCSCC(CO)NC(=O)/C(C)=C\c1c(C)[nH]c(=O)[nH]c1=O (stereo unspecified) | -3.35% | -2% | -2.35% | -7% |  | -13.1%
